Assay [1] concerns the target Transcription factor E2F1 (Homo sapiens) (UniProt Q01094). Kind of assay: ATG_E2F_CIS: Attagene CIS-FACTORIAL HepG2 Assay for human E2F Transcription Factor 1 (AID 2282935). As to conditions: HepG2 Attagene cis-reporter, E2F reporter RNA transcripts; actives raise or lower the signal. The method, boiled down:
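Fluorescent RT-PCR products, digested with HpaI for 2 h at 37 C, are separated by capillary electrophoresis. Source RNA comes from transfected HepG2 cultures treated for 24 h.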

A short description of assay [2]: ATG_M_61_CIS: Attagene CIS-FACTORIAL HepG2 Assay for M61 Transcription Factor (Internal Marker) (AID 2282937). As to conditions: HepG2 Attagene CIS-FACTORIAL M61 internal marker reporter; actives raise or lower the signal. Summed up: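 Using transiently transfected HepG2 liver cells, reporter transcript levels were assessed 24 h post-dosing by RT-PCR and capillary electrophoresis. Changes in either direction were fitted relative to DMSO controls.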

The nature of assay [3]: ATG_EGR_CIS: Attagene CIS-FACTORIAL HepG2 Assay for human Early Growth Response 1 (EGR1) (AID 2282938). Particulars: HepG2 Attagene CIS-FACTORIAL EGR reporter mRNA; actives raise or lower the signal. Summed up: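 Fluorescent capillary-electrophoresis signal of reporter cDNA fragments serves as read-out. HepG2 cells bear transiently transfected cis-promoter reporter units and are exposed 24 h; gain- or loss-of-signal is fitted against DMSO.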

The nature of assay [4]: ATG_Ets_CIS: Attagene CIS-FACTORIAL HepG2 Assay for human Erythroblast Transformation Specific (ETS) (AID 2282941). As to conditions: HepG2 ETS cis-reporter transcription, actives raise or lower the signal. Summed up: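 Multiplexed reporter transcript profiling: HepG2, 24 h treatment, total RNA to cDNA, PCR, 6-FAM labelling, HpaI cut, capillary electrophoresis. Gain- or loss-of-signal fitted against DMSO.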

Assay [5] deals with Hepatocyte nuclear factor 3-beta (Homo sapiens) (UniProt Q9Y261). Kind of assay: ATG_FoxA2_CIS: Attagene CIS-FACTORIAL HepG2 Assay for human Forkhead box A2 (FOXA2) (AID 2282942). As to conditions: HepG2 cis-reporter transcription factor activity, 24 h; actives raise or lower the signal. The method, boiled down:
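Fluorescence signal of reporter cDNA fragments, separated by capillary electrophoresis, reflects endogenous transcription factor activity in transfected HepG2 after 24 h. Both increases and decreases fitted against DMSO.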

Assay [6] can be described thus: ATG_FoxO_CIS: Attagene CIS-FACTORIAL HepG2 Assay for human Forkhead box O (FoxO) (AID 2282943). Particulars: HepG2 Attagene cis-reporter, FoxO element, mRNA; actives raise or lower the signal. The method, boiled down:
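Endogenous transcription factor activity read from multiplexed cis-promoter reporter transcripts in transiently transfected HepG2, 24 h after dosing. Reporter RNA measured via RT-PCR plus capillary electrophoresis of FAM-labeled products; gain or loss relative to DMSO.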

In assay [7] the target is Hypoxia-inducible factor 1-alpha (Homo sapiens) (UniProt Q16665). Kind of assay: ATG_HIF1a_CIS: Attagene CIS-FACTORIAL HepG2 Assay for human Hypoxia Inducible Factor 1 (HIF1A) (AID 2282951). Particulars: HepG2 Attagene cis-factorial HIF1a reporter transcription; actives raise or lower the signal. Summed up:
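Endogenous-TF cis reporter readout, human HepG2 cells, 24 h incubation; mRNA detected via RT-PCR and capillary electrophoresis fluorescence; DMSO-normalised bidirectional fitting.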

A short description of assay [8]: ATG_RORE_CIS: Attagene CIS-FACTORIAL HepG2 Assay for human RAR-related Orphan Receptor Element (RORE) (AID 2282959). Particulars: HepG2 Attagene cis-factorial RORE reporter, mRNA; actives raise or lower the signal. The method, boiled down:
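Measured here: transcript induction of a cis-regulated reporter in HepG2 cells transiently transfected via FuGene 6. After 24 h, RNA was processed by RT-PCR and fluorescent capillary electrophoresis; DMSO defined baseline activity.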

The nature of assay [9]: ATG_TGFb_CIS: Attagene CIS-FACTORIAL HepG2 Assay for human Transforming Growth Factor (TGF) (AID 2282967). Particulars: HepG2 Attagene CIS TGFb reporter, mRNA transcription; actives raise or lower the signal. Summed up:
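Readout: fluorescently labeled reporter cDNA fragments resolved by capillary electrophoresis after RT-PCR. Transfected HepG2 cells dosed for 24 h; endogenous TF activity at TGFB1-linked cis element; gain or loss fitted relative to DMSO.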

Assay [10] can be described thus: ATG_VDRE_CIS: Attagene CIS-FACTORIAL HepG2 Assay for human Vitamin D Receptor Element (VDRE) (AID 2282968). Particulars: HepG2 VDRE cis-reporter transcription, actives raise or lower the signal. Summed up:
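Measures endogenous factor activity through cis-element-driven reporter transcripts in transiently transfected HepG2. Cells are treated 24 h; reporter mRNA is quantified by RT-PCR and capillary electrophoresis; fitting is bidirectional.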

The target in assay [11] is Transcriptional activator Myb (Homo sapiens) (UniProt P10242). Kind of assay: ATG_Myb_CIS: Attagene CIS-FACTORIAL HepG2 Assay for human Myeloblastosis (Myb) Proto-Oncogene Transcription Factor (AID 2282986). As to conditions: HepG2 Attagene CIS-FACTORIAL Myb reporter transcription; actives raise or lower the signal. Summed up:
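Multiplexed cis-reporter system in HepG2: transient transfection, 24 h treatment, mRNA readout by RT-PCR and capillary electrophoresis. Both increases and decreases are scored versus DMSO negative control.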

Assay [12] concerns the target Nuclear respiratory factor 1 (Homo sapiens) (UniProt Q16656). Kind of assay: ATG_NRF1_CIS: Attagene CIS-FACTORIAL HepG2 Assay for human Nuclear Respiratory Factor 1 (NRF1) Orphan Gene (AID 2282987). Particulars: HepG2 NRF1 cis-element reporter, Attagene multiplex; actives raise or lower the signal. The method, boiled down:
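Endogenous factor activity was captured via cis-element-driven reporter transcripts in HepG2 cells. Following 24 h chemical treatment, transcripts were quantified by RT-PCR and capillary electrophoresis.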

Assay [13] can be described thus: ATG_NFI_CIS: Attagene CIS-FACTORIAL HepG2 Assay for human Nuclear Factor I (NFI) (AID 2282989). Particulars: HepG2 cis-regulatory reporter, NFI response element transcription; actives raise or lower the signal. The method, boiled down: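 Read-out: reporter mRNA via RT-PCR plus capillary electrophoresis with fluorescence detection. Transiently transfected HepG2 (endogenous TF activity on cis promoters), 24 h compound exposure; gain or loss of signal fitted against DMSO.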

Assay [14] deals with Cellular tumor antigen p53 (Homo sapiens) (UniProt P04637). Kind of assay: ATG_p53_CIS: Attagene CIS-FACTORIAL HepG2 Assay for human p53 Transcription Factor (AID 2282994). Particulars: HepG2 p53 cis-element reporter, Attagene mRNA; actives raise or lower the signal. The method, boiled down: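 Transiently transfected HepG2 (multiple cis reporter transcription units); exposure 24 h; reporter RNA via RT-PCR, 6-FAM extension, 2 h HpaI digest at 37 C, CE detection; DMSO baseline.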
Sequence of Cellular tumor antigen p53 (Homo sapiens) (P04637 whole entry, looked up): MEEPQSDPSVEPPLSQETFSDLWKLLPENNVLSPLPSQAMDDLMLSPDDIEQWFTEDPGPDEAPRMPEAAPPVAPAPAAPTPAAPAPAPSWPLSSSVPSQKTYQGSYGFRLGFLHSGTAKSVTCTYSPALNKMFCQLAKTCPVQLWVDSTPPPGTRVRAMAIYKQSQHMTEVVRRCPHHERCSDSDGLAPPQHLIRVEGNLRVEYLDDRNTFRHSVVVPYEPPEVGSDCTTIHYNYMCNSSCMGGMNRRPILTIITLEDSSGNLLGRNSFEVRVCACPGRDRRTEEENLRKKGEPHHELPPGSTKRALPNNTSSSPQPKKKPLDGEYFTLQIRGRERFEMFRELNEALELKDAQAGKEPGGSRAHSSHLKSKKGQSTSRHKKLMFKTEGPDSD

Assay [15] deals with Nuclear receptor subfamily 1 group I member 2 (Homo sapiens) (UniProt O75469). Kind of assay: ATG_PXR_TRANS: Attagene TRANS-FACTORIAL HepG2 Assay for human Pregnane X Receptor (PXR) (AID 2283008; active = hit-call score of the fitted dose curve at least 0.9, where 1 is the maximum). Summed up: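 Transient HepG2 transfectants carrying multiplexed reporter transcription units; PXR activity read through a Gal4 chimera. 24 h exposure. RT-PCR/CE fluorescence; upward curve fit referenced to DMSO.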
Sequence of Nuclear receptor subfamily 1 group I member 2 (Homo sapiens) (O75469 whole entry, looked up, the tested form may be a part): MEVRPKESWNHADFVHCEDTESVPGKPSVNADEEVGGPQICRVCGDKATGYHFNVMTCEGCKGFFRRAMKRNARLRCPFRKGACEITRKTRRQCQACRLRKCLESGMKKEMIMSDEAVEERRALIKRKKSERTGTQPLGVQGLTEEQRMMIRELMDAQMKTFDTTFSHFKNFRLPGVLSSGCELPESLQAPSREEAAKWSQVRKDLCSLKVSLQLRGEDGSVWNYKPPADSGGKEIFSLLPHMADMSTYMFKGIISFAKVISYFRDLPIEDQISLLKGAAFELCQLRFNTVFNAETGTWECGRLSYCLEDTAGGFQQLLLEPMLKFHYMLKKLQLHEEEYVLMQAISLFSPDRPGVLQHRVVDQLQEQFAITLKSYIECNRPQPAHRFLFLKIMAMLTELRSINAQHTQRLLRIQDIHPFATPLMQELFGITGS

A short description of assay [16]: ATG_XTT_Cytotoxicity: Cytotoxicity Assessment in the Attagene TRANS-FACTORIAL HepG2 Assay (AID 2283584; active = hit-call score of the fitted dose curve at least 0.9, where 1 is the maximum). Summed up: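 HepG2 cells transiently transfected with GAL4-UAS multiple reporter units, dosed 24 h; cytotoxicity read by XTT as loss of signal versus DMSO baseline.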
Assay [17] has as its target Cellular tumor antigen p53 (Homo sapiens) (UniProt P04637). Kind of assay: TOX21_p53_BLA_p2_ratio: Tox21 HCT-116 p53 Agonism Beta-lactamase Assay, Ratio, Phase 2 (AID 2283592; active = hit-call score of the fitted dose curve at least 0.9, where 1 is the maximum). The method, boiled down:
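First, HCT116 reporter cells settle for 5 h at 37C. Next, DMSO compound solutions are pinned in (217-fold dilution) and left 16 h. Finally, CCF4-AM substrate is loaded 2 h at room temperature and the 460/530 nm ratio read.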

Assay [18] addresses X-box-binding protein 1 (Homo sapiens) (UniProt P17861). Kind of assay: ATG_Xbp1_CIS: Attagene CIS-FACTORIAL HepG2 Assay for human X-box Binding Protein 1 (XBP1) (AID 2282972). Particulars: HepG2 XBP1 cis-element reporter, Attagene multiplex; actives raise or lower the signal. Summed up: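 Human hepatoma HepG2, cis-element reporter system, 24 h treatment; mRNA quantified by RT-PCR/CE fluorescence; fit relative to DMSO.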

Assay [19] addresses Myc proto-oncogene protein (Homo sapiens) (UniProt P01106). Kind of assay: ATG_Myc_CIS: Attagene CIS-FACTORIAL HepG2 Assay for human Myelocytomatosis (Myc) Proto-Oncogene Transcription Factor (AID 2282990). Particulars: HepG2, Attagene cis-reporter transcription factor activity; actives raise or lower the signal. Summed up:
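After 24 h chemical treatment of HepG2 cells carrying multiplexed cis-regulated reporter constructs, reporter transcripts quantified by RT-PCR and capillary electrophoresis of fluorescent fragments. Gain or loss fitted against DMSO baseline.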

The nature of assay [20]: ATG_AP_2_CIS: Attagene CIS-FACTORIAL HepG2 Assay for human Activator Protein 2 (AP-2) (AID 2282932). As to conditions: HepG2 AP-2 cis-reporter, Attagene transcription factor profiling; actives raise or lower the signal. The method, boiled down: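 Transiently transfected HepG2 cells are exposed to chemical for 24 h. Reporter transcripts are then measured as fluorescence following RT-PCR and capillary separation, and gain- or loss-of-signal is fitted relative to DMSO.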

Results filed as inconclusive are left out. The source made the active and inactive calls. Rule for the calls, unless noted: active = hit-call score of the fitted dose curve at least 0.9, where 1 is the maximum; inactive = score below 0.9.

Sequence of Transcription factor E2F1 (Homo sapiens) (Q01094 whole entry, looked up): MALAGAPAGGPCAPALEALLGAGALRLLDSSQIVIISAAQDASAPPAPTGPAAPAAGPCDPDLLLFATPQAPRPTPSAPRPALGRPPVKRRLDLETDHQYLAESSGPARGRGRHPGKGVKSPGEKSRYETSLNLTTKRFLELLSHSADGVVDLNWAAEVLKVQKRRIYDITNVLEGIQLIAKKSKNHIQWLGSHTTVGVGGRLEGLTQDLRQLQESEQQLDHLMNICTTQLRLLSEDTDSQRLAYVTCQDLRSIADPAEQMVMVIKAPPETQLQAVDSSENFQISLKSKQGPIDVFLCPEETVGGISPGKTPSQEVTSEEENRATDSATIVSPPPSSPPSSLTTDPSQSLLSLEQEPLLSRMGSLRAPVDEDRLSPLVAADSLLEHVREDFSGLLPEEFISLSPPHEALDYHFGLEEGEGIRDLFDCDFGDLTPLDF
Sequence of Hypoxia-inducible factor 1-alpha (Homo sapiens) (Q16665 whole entry, looked up): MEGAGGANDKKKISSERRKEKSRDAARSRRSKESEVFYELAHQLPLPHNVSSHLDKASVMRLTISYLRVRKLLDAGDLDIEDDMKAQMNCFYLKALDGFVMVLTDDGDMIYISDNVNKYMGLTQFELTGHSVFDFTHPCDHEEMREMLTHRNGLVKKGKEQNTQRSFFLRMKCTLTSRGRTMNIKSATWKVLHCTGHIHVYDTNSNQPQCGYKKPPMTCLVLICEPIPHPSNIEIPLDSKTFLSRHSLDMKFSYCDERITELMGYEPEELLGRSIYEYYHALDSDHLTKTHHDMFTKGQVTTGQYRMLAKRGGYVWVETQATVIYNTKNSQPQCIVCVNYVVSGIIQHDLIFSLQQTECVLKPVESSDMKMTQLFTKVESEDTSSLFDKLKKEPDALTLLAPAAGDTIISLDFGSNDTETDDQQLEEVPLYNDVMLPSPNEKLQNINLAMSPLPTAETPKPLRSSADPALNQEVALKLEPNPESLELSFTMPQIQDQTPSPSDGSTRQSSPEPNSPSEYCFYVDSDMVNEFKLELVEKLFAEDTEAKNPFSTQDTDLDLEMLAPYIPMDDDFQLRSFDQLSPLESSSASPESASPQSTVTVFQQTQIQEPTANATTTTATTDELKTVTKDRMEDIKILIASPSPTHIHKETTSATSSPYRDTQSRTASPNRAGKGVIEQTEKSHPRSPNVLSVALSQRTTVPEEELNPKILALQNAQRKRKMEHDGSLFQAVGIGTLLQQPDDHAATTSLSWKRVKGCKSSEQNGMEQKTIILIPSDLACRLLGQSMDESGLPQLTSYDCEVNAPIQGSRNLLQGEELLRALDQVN
Sequence of Myc proto-oncogene protein (Homo sapiens) (P01106 whole entry, looked up, the tested form may be a part): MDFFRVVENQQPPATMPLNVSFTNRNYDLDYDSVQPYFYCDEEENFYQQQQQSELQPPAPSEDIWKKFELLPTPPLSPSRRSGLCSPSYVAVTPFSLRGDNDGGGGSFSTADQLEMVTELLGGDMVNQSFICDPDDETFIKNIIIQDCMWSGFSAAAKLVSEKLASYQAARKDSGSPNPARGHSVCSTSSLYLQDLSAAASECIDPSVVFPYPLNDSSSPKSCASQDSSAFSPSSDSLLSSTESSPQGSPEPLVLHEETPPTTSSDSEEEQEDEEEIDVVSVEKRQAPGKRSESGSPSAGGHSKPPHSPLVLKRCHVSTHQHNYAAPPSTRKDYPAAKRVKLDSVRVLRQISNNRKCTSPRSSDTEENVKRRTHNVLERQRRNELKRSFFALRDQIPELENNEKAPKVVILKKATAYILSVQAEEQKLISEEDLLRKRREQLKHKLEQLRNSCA
Sequence of Nuclear respiratory factor 1 (Homo sapiens) (Q16656 whole entry, looked up): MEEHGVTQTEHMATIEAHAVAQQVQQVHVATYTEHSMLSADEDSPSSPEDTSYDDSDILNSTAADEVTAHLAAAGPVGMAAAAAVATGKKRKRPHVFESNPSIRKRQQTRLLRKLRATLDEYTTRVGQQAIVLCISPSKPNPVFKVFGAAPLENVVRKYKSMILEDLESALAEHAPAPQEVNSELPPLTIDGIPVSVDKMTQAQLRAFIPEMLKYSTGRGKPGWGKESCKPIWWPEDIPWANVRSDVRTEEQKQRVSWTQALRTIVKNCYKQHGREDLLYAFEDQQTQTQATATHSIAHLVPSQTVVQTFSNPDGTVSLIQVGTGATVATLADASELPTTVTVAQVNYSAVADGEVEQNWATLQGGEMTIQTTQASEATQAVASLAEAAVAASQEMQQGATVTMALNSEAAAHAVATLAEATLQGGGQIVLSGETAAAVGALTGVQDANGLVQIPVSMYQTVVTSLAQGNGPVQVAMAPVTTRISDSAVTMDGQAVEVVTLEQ
Sequence of Hepatocyte nuclear factor 3-beta (Homo sapiens) (Q9Y261 whole entry, looked up, the tested form may be a part): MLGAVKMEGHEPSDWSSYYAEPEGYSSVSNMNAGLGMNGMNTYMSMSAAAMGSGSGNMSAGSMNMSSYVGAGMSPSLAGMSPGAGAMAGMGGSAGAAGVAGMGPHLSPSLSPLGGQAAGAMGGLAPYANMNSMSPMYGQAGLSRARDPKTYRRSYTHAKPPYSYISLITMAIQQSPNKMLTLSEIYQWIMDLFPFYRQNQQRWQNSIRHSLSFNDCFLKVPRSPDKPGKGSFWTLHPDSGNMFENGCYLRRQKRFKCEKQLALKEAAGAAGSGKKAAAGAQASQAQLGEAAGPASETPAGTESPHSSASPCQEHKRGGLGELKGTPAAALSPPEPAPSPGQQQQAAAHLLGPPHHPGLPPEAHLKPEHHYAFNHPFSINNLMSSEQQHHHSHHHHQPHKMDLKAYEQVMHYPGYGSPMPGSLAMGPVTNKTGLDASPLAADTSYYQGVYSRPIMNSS
Sequence of Transcriptional activator Myb (Homo sapiens) (P10242 whole entry, looked up): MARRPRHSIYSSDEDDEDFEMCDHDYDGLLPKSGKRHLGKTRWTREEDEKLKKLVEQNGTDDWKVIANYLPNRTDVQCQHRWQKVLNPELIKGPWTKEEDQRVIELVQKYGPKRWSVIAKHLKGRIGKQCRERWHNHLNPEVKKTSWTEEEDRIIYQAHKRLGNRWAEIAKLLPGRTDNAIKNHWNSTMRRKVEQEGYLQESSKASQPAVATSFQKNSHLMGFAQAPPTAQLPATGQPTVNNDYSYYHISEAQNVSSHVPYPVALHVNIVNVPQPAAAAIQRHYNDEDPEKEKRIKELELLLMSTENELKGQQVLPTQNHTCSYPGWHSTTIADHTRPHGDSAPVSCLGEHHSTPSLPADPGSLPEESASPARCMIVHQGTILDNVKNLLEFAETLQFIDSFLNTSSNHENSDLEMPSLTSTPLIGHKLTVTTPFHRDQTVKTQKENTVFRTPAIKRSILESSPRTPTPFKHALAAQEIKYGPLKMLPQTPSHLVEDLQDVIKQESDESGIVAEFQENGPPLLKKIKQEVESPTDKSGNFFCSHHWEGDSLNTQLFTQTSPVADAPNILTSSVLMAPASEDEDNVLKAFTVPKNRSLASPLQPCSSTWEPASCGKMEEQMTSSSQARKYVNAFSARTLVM
Sequence of X-box-binding protein 1 (Homo sapiens) (P17861 whole entry, looked up): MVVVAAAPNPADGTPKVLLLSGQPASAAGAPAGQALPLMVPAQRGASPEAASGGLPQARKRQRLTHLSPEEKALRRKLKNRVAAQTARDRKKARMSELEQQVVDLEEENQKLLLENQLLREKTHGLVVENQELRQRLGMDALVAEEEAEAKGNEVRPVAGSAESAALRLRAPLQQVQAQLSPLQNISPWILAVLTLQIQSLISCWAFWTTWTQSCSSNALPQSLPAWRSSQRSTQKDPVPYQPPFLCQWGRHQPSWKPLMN

For the compound `CCCCNC(N)=O`, the outcome in assay [1], in assay [2], in assay [3], in [4], in assay [5] and in [6] was inactive. Besides, the call in assay [7], in assay [8], in assay [9], in assay [10], in assay [11] and in assay [12] was inactive. In addition, the outcome in [13], in assay [14], in assay [15], in assay [16] and in [17] was inactive.
Regarding `O=C(O)c1ccccc1C(=O)O`, the compound was classed as inactive in assay [1], in assay [2], in assay [3], in assay [4], in assay [5] and in [6]. In addition, the compound was called inactive in assay [7], in [8], in assay [9], in assay [18], in assay [11] and in assay [12]. In addition, the call in [13], in assay [19], in assay [14], in assay [16] and in assay [17] was inactive.
Usually AC50 stands for the concentration at which the activity in the assay is half-maximal. Turning to `CCCCCCC(O)CCCCCCCCCCC(=O)OC` (stereo not drawn), the outcome in assay [1], in [3], in assay [4], in assay [5], in [7] and in [10] was inactive. Besides, the result in assay [18], in assay [11], in assay [12], in assay [13], in [19] and in [14] was inactive. The compound was classed as inactive in assay [15], in assay [16] and in assay [17]. The AC50 in [8] is 21.8 µM (active); in [9], 100 µM (active).
`C=CN1CCCCCC1=O`: the compound was called inactive in assay [20], in [1], in assay [3], in assay [4], in assay [5] and in assay [7]. For the same compound, the outcome in assay [8], in assay [9], in assay [10], in [18], in assay [11] and in assay [12] was inactive. Also, the compound was called inactive in assay [13], in assay [19], in [14], in [15], in assay [16] and in [17].
As to `CC(C)CC(=O)CC(C)C`, the compound was called inactive in [20], in assay [2], in assay [4], in assay [5], in [6] and in assay [7]. The compound was classed as inactive in assay [8], in assay [9], in assay [10], in [11], in [12] and in assay [13]. For the same compound, the result in assay [19], in assay [14], in assay [15], in [16] and in assay [17] was inactive.
For the compound `COC(=O)[C@]1(C)CCC[C@@]2(C)[C@H]1CC=C1C=C(C(C)C)CC[C@@H]12`, the compound was called inactive in assay [1], in assay [4], in assay [5], in assay [6], in assay [7] and in assay [8]. Also, the outcome in assay [9], in assay [18], in assay [11], in [12], in [13] and in assay [19] was inactive. The compound was classed as inactive in assay [14], in assay [16] and in assay [17]. For the same compound, the AC50 in assay [10] was 26.4 µM (active); in assay [15] it was 25.1 µM (active).

These data come from PubChem BioAssay (EPA / NIEHS).
